Laboratory results published in PubChem BioAssay AID1159580 (chemical genetic matrix, 2015).
Among all 5,500 compounds or so, about 2,000 (36%) were called active. Roughly 18% stayed inconclusive and do not appear here. Rule as the data show it: active = normalized growth mostly below about 0.91 (no sharp cut-off); inconclusive = no clear call, values can overlap the other calls; inactive = mostly above about 0.92. The list shows a part of the results.

Test: chemical genetic growth profiling, strain panel (AID 1159580);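 also: tested at 20 µM; growth read once vehicle control cultures reached saturation at 30 °C; 1 = growth at the plate median or of vehicle wells; lower values mean less growth of the strain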
Settings: growth OD
[1] = S. cerevisiae deletion strains, locus YHR030C, strain SLT2, active compounds read low

Measured: normalized growth

O=C1ON=C(CSc2ccccc2)/C1=C/c1ccc(Cl)cc1
active: S. cerevisiae deletion strains, locus YAL013W, strain DEP1, active compounds read low 0.0593 | S. cerevisiae deletion strains, locus YBR229C, strain ROT2, active compounds read low 0.0605 | S. cerevisiae deletion strains, locus YDL101C, strain DUN1, active compounds read low 0.0787 | S. cerevisiae deletion strains, locus YDR150W, strain NUM1, active compounds read low 0.0599 | S. cerevisiae deletion strains, locus YEL061C, strain CIN8, active compounds read low 0.215 | S. cerevisiae deletion strains, locus YGR078C, strain PAC10, active compounds read low 0.0528 | S. cerevisiae deletion strains, locus YGR229C, strain SMI1, active compounds read low 0.522 | [1] 0.0755 | S. cerevisiae deletion strains, locus YHR087W, strain rtc3, active compounds read low 0.0592 | S. cerevisiae deletion strains, locus YJR043C, strain POL32, active compounds read low 0.0516 | S. cerevisiae deletion strains, locus YJR075W, strain HOC1, active compounds read low 0.0832 | S. cerevisiae deletion strains, locus YKL190W, strain CNB1, active compounds read low 0.201 | S. cerevisiae deletion strains, locus YLR039C, strain RIC1, active compounds read low 0.283 | S. cerevisiae deletion strains, locus YLR058C, strain SHM2 (second series), active compounds read low 0.0598 | S. cerevisiae deletion strains, locus YLR085C, strain ARP6, active compounds read low 0.0742 | S. cerevisiae deletion strains, locus YLR262C, strain YPT6, active compounds read low 0.324 | S. cerevisiae deletion strains, locus YML094W, strain GIM5, active compounds read low 0.343 | S. cerevisiae deletion strains, locus YMR219W, strain ESC1, active compounds read low 0.0677 | S. cerevisiae deletion strains, locus YMR263W, strain SAP30, active compounds read low 0.0516 | S. cerevisiae deletion strains, locus YNL153C, strain GIM3, active compounds read low 0.0589 | S. cerevisiae deletion strains, locus YNL298W, strain CLA4 (second series), active compounds read low 0.155 | S. cerevisiae deletion strains, locus YNL322C, strain KRE1, active compounds read low 0.0609 | S. cerevisiae deletion strains, locus YNR030W, strain Alg12, active compounds read low 0.101 | S. cerevisiae deletion strains, locus YPL055C, strain LGE1, active compounds read low 0.0724 | S. cerevisiae deletion strains, locus YPL241C, strain CIN2, active compounds read low 0.0913 | S. cerevisiae deletion strains, locus YPR135W, strain CTF4, active compounds read low 0.161 | S. cerevisiae strains, strain wild type, active compounds read low 0.337

COc1cccc2c1C(=O)c1c(O)c3c(c(O)c1C2=O)C[C@@](O)(C(C)=O)C[C@@H]3O[C@H]1C[C@H](N)[C@H](O)[C@H](C)O1
active: S. cerevisiae deletion strains, locus YAL021C, strain ccr4, active compounds read low 0.872 | S. cerevisiae deletion strains, locus YBR009C, strain hhf1, active compounds read low 0.894 | S. cerevisiae deletion strains, locus YDR159W, strain sac3, active compounds read low 0.836 | S. cerevisiae deletion strains, locus YER015W, strain faa2, active compounds read low 0.914 | S. cerevisiae deletion strains, locus YER155C, strain BEM2 (second series), active compounds read low 0.802 | S. cerevisiae deletion strains, locus YGL240W, strain doc1, active compounds read low 0.621 | S. cerevisiae deletion strains, locus YGL253W, strain hxk2, active compounds read low 0.907 | S. cerevisiae deletion strains, locus YJL115W, strain asf1, active compounds read low 0.885 | S. cerevisiae deletion strains, locus YJL129C, strain trk1, active compounds read low 0.53 | S. cerevisiae deletion strains, locus YJL166W, strain qcr8, active compounds read low 0.827 | S. cerevisiae deletion strains, locus YLR320W, strain mms22, active compounds read low 0.727 | S. cerevisiae deletion strains, locus YMR205C, strain PFK2, active compounds read low 0.873 | S. cerevisiae deletion strains, locus YNL071W, strain lat1, active compounds read low 0.848 | S. cerevisiae deletion strains, locus YNL248C, strain rpa49, active compounds read low 0.706 | S. cerevisiae deletion strains, locus YPL078C, strain atp4, active compounds read low 0.891
inactive: S. cerevisiae deletion strains, locus YAL026C, strain drs2, active compounds read low 0.959 | S. cerevisiae deletion strains, locus YAL030W, strain snc1, active compounds read low 0.946 | S. cerevisiae deletion strains, locus YBL061C, strain skt5, active compounds read low 0.953 | S. cerevisiae deletion strains, locus YBR023C, strain chs3, active compounds read low 0.953 | S. cerevisiae deletion strains, locus YBR231C, strain swc5, active compounds read low 0.913 | S. cerevisiae deletion strains, locus YBR279W, strain paf1, active compounds read low 0.968 | S. cerevisiae deletion strains, locus YCL011C, strain gbp2, active compounds read low 0.969 | S. cerevisiae deletion strains, locus YCL016C, strain dcc1, active compounds read low 1 | S. cerevisiae deletion strains, locus YCL069W, strain vba3, active compounds read low 0.966 | S. cerevisiae deletion strains, locus YCR088W, strain abp1, active compounds read low 0.981 | S. cerevisiae deletion strains, locus YDL005C, strain med2, active compounds read low 0.962 | S. cerevisiae deletion strains, locus YDL040C, strain nat1, active compounds read low 0.941 | S. cerevisiae deletion strains, locus YDR001C, strain nth1, active compounds read low 0.958 | S. cerevisiae deletion strains, locus YDR069C, strain doa4, active compounds read low 0.922 | S. cerevisiae deletion strains, locus YDR137W, strain rgp1, active compounds read low 0.956 | S. cerevisiae deletion strains, locus YDR195W, strain ref2 0.983 | S. cerevisiae deletion strains, locus YDR297W, strain sur2, active compounds read low 0.967 | S. cerevisiae deletion strains, locus YDR334W, strain swr1, active compounds read low 0.903 | S. cerevisiae deletion strains, locus YDR335W, strain msn5, active compounds read low 0.987 | S. cerevisiae deletion strains, locus YDR392W, strain spt3, active compounds read low 0.976 | S. cerevisiae deletion strains, locus YEL003W, strain gim4, active compounds read low 0.989 | S. cerevisiae deletion strains, locus YEL037C, strain rad23, active compounds read low 0.974 | S. cerevisiae deletion strains, locus YEL061C, strain CIN8 (second series), active compounds read low 0.951 | S. cerevisiae deletion strains, locus YER016W, strain bim1, active compounds read low 0.993 | S. cerevisiae deletion strains, locus YER111C, strain swi4, active compounds read low 0.991 | S. cerevisiae deletion strains, locus YFR010W, strain ubp6, active compounds read low 0.91 | S. cerevisiae deletion strains, locus YGL167C, strain pmr1, active compounds read low 0.986 | S. cerevisiae deletion strains, locus YGL173C, strain kem1, active compounds read low 0.97 | S. cerevisiae deletion strains, locus YGL227W, strain vid30, active compounds read low 0.941 | S. cerevisiae deletion strains, locus YHR013C, strain ard1, active compounds read low 0.933 | S. cerevisiae deletion strains, locus YHR027C, strain rpn1, active compounds read low 0.94 | [1] 0.994 | S. cerevisiae deletion strains, locus YHR079C, strain IRE1, active compounds read low 0.989 | S. cerevisiae deletion strains, locus YHR142W, strain chs7, active compounds read low 0.956 | S. cerevisiae deletion strains, locus YJL092W, strain hpr5, active compounds read low 0.975 | S. cerevisiae deletion strains, locus YJL095W, strain BCK1 (second series), active compounds read low 0.977 | S. cerevisiae deletion strains, locus YJL095W, strain BCK1, active compounds read low 1.01 | S. cerevisiae deletion strains, locus YJL154C, strain vps35, active compounds read low 0.957 | S. cerevisiae deletion strains, locus YJL164C, strain tpk1, active compounds read low 0.97 | S. cerevisiae deletion strains, locus YJR066W, strain TOR1, active compounds read low 0.954 | S. cerevisiae deletion strains, locus YKL160W, strain elf1, active compounds read low 0.963 | S. cerevisiae deletion strains, locus YKR026C, strain gcn3, active compounds read low 0.971 | S. cerevisiae deletion strains, locus YKR091W, strain srl3, active compounds read low 0.971 | S. cerevisiae deletion strains, locus YLL001W, strain dnm1, active compounds read low 0.981 | S. cerevisiae deletion strains, locus YLL026W, active compounds read low 0.986 | S. cerevisiae deletion strains, locus YLL041C, strain sdh2, active compounds read low 0.971 | S. cerevisiae deletion strains, locus YLR027C, strain aat2, active compounds read low 0.976 | S. cerevisiae deletion strains, locus YLR113W, strain HOG1, active compounds read low 1.01 | S. cerevisiae deletion strains, locus YLR221C, strain rsa3, active compounds read low 0.977 | S. cerevisiae deletion strains, locus YLR258W, strain gsy2, active compounds read low 0.991 | S. cerevisiae deletion strains, locus YLR262C, strain YPT6 (second series), active compounds read low 0.919 | S. cerevisiae deletion strains, locus YLR342W, strain FKS1, active compounds read low 0.967 | S. cerevisiae deletion strains, locus YLR357W, strain rsc2, active compounds read low 0.917 | S. cerevisiae deletion strains, locus YLR370C, strain arc18, active compounds read low 0.97 | S. cerevisiae deletion strains, locus YLR384C, strain iki3, active compounds read low 0.966 | S. cerevisiae deletion strains, locus YML120C, strain ndi1, active compounds read low 0.959 | S. cerevisiae deletion strains, locus YMR058W, strain fet3, active compounds read low 0.922 | S. cerevisiae deletion strains, locus YMR125W, strain sto1, active compounds read low 0.966 | S. cerevisiae deletion strains, locus YMR129W, active compounds read low 0.978 | S. cerevisiae deletion strains, locus YMR231W, strain pep5, active compounds read low 0.968 | S. cerevisiae deletion strains, locus YNL183C, strain NPR1, active compounds read low 0.971 | S. cerevisiae deletion strains, locus YNL209W, strain ssb2, active compounds read low 0.945 | S. cerevisiae deletion strains, locus YNL322C, strain KRE1 (second series), active compounds read low 0.975 | S. cerevisiae deletion strains, locus YNR049C, strain mso1, active compounds read low 0.965 | S. cerevisiae deletion strains, locus YOR001W, strain rrp6, active compounds read low 0.96 | S. cerevisiae deletion strains, locus YOR070C, strain gyp1, active compounds read low 0.977 | S. cerevisiae deletion strains, locus YOR080W, strain dia2, active compounds read low 0.951 | S. cerevisiae deletion strains, locus YOR083W, strain WHI5, active compounds read low 0.972 | S. cerevisiae deletion strains, locus YOR106W, strain vam3, active compounds read low 0.911 | S. cerevisiae deletion strains, locus YOR231W, strain MKK1, active compounds read low 1.01 | S. cerevisiae deletion strains, locus YOR265W, strain rbl2, active compounds read low 0.949 | S. cerevisiae deletion strains, locus YOR270C, strain vph1, active compounds read low 0.919 | S. cerevisiae deletion strains, locus YOR290C, strain snf2, active compounds read low 0.995 | S. cerevisiae deletion strains, locus YPL051W, strain arl3, active compounds read low 0.958 | S. cerevisiae deletion strains, locus YPL106C, strain sse1, active compounds read low 1.1 | S. cerevisiae deletion strains, locus YPL240C, strain hsp82, active compounds read low 0.98 | S. cerevisiae deletion strains, locus YPL256C, strain CLN2, active compounds read low 0.987
